This note sets out measurements from PubChem BioAssay (NCI).

Test systems include NCI-H23 lung; NCI-H226 lung; NCI-H322M lung; HOP-62 NSCLC; NCI-H460 lung; HOP-92 NSCLC; NCI-H522 lung; A549/ATCC NSCLC; 786-0 renal; COLO 205 colon; DU-145 prostate; K-562 leukemia; MALME-3M melanoma; MDA-MB-231 breast; RXF 393 renal; SF-268 CNS; SF-295 CNS; SF-539 CNS; UACC-257 melanoma; M14 melanoma.
Holding throughout (assay): NCI-60 one-dose screen, 48 h (100 = growth as untreated, 0 = no growth, -100 = all killed)
Holding throughout (details): 10 µM unless noted

The panel holds about 83,000 compounds, 20% with a hit somewhere; the sample as a whole holds those more often.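 Negative percent growth values reflect cell death: -40 means 40% of the cells present at the start died, and -100 means all died.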 A number with no mark means an inactive call. Calls of active or inactive are those of the source. The calls were made as follows: active = growth percent below 10; inactive = the rest.

Regarding `COc1ccc(NC(=S)NNc2ccc(-c3ccc(OC)c(OC)c3)nn2)cc1`, the growth was 106% in the experiment with NCI-H23 lung; 107% in the experiment with NCI-H226 lung; 96.7% in the experiment with NCI-H322M lung; 97.8% in the experiment with HOP-62 NSCLC; 99.7% with NCI-H460 lung; 106% with HOP-92 NSCLC. Further, the growth in the experiment on NCI-H522 lung was 97.9%; with A549/ATCC NSCLC, 110%; in the experiment with 786-0 renal, 101%; in the experiment on COLO 205 colon, 112%; in the experiment on DU-145 prostate it was 107%; in the experiment with K-562 leukemia, 104%. The growth was 112% with MALME-3M melanoma; 96.1% in the experiment on MDA-MB-231 breast; 120% in the experiment with RXF 393 renal; 92.9% in the experiment with SF-268 CNS; 101% in the experiment on SF-295 CNS; 97.6% with SF-539 CNS. Further, the growth with UACC-257 melanoma was 103%; with M14 melanoma, 99.2%.

As for `Cc1ccc(NCCN2CCCCC2)c2c(=O)c3ccccc3sc12`, the growth in the experiment on NCI-H23 lung was 43.1%; in the experiment on NCI-H226 lung it was 57.2%; in the experiment on NCI-H322M lung, 45.7%; in the experiment on HOP-62 NSCLC it was 55.6%; in the experiment on NCI-H460 lung, 2.26% (active); in the experiment on HOP-92 NSCLC it was 29.5%. Moreover, the growth was 2.96% (active) in the experiment with NCI-H522 lung; 20.2% in the experiment with A549/ATCC NSCLC; 30.7% in the experiment with 786-0 renal; -41.8% (active) in the experiment with COLO 205 colon; 36.7% with DU-145 prostate; 16.2% in the experiment with K-562 leukemia. Besides, the growth with MALME-3M melanoma is 22.1%; with MDA-MB-231 breast it was 28.3%; in the experiment on RXF 393 renal, -29.5% (active); in the experiment on SF-268 CNS it was 45.7%; with SF-295 CNS it was 39%; with SF-539 CNS, 32.3%. Moreover, the growth with UACC-257 melanoma is -43% (active); in the experiment with M14 melanoma, -30% (active).

Consider `O=C(Nc1cc(F)cc2cccnc12)c1cnc(N2CCNCC2)cn1`, for which the growth in the experiment on NCI-H23 lung was 83.4%; in the experiment with NCI-H226 lung it was 100%; in the experiment with NCI-H322M lung, 69.3%; in the experiment with HOP-62 NSCLC it was 85.2%; with NCI-H460 lung it was 80.6%; in the experiment with HOP-92 NSCLC, 49.1%. The growth was 54.5% with NCI-H522 lung; 88.1% in the experiment on A549/ATCC NSCLC; 89.1% with 786-0 renal; 13.9% with COLO 205 colon; 75.2% with DU-145 prostate; 19.8% with K-562 leukemia. For the same compound, the growth in the experiment on MALME-3M melanoma was 59.6%; in the experiment on MDA-MB-231 breast, 71.8%; in the experiment on RXF 393 renal, 54.1%; in the experiment with SF-268 CNS, 77.4%; in the experiment with SF-295 CNS it was 89.3%; with SF-539 CNS, 85.5%. The growth with UACC-257 melanoma is 88%; in the experiment on M14 melanoma it was 86.1%.

Take `CC1(C)CC[C@]23CC[C@]4(C)[C@H](CC[C@@H]5[C@@]6(C)C/C(=C/c7ccncc7)C(=O)C(C)(C)[C@@H]6CC[C@]54C)[C@H]2[C@H]1OC3=O`: the growth with NCI-H23 lung is 61.4% [100 µM]; with NCI-H226 lung, 77.4% [100 µM]; in the experiment with NCI-H322M lung, 96.5% [100 µM]; in the experiment on HOP-62 NSCLC, 10.2% [100 µM]; in the experiment on NCI-H460 lung it was 51% [100 µM]; in the experiment with HOP-92 NSCLC, 16.8% [100 µM]. In addition, the growth with NCI-H522 lung was 50.9% [100 µM]; in the experiment on A549/ATCC NSCLC it was 70.1% [100 µM]; in the experiment with 786-0 renal it was 31% [100 µM]; in the experiment on COLO 205 colon, 90.5% [100 µM]; in the experiment on DU-145 prostate, 80.5% [100 µM]; in the experiment with K-562 leukemia, 50.7% [100 µM]. Besides, the growth is 67.6% [100 µM] with MALME-3M melanoma; 37.5% [100 µM] in the experiment with MDA-MB-231 breast; 43.6% [100 µM] in the experiment on RXF 393 renal; 42.7% [100 µM] in the experiment with SF-268 CNS; 25.1% [100 µM] with SF-295 CNS; 6.84% [100 µM] (active) in the experiment on SF-539 CNS. Further, the figures for the growth in the experiment with UACC-257 melanoma and with M14 melanoma were 84.5% [100 µM] and 79.3% [100 µM], respectively.

As to `O=C1Nc2ccccc2/C1=C/C(=O)c1ccc(N2CCOCC2)cc1`, the growth in the experiment on NCI-H23 lung was 87.4%; in the experiment with NCI-H226 lung, 100%; in the experiment with NCI-H322M lung, 104%; in the experiment with HOP-62 NSCLC, 100%; in the experiment on NCI-H460 lung, 101%; with HOP-92 NSCLC, 71.9%. The growth is 35.7% in the experiment with NCI-H522 lung; 96% in the experiment with A549/ATCC NSCLC; 94.1% in the experiment on 786-0 renal; 101% in the experiment with COLO 205 colon; 74% in the experiment on DU-145 prostate; 75% with K-562 leukemia. Further, the growth in the experiment with MALME-3M melanoma is 75.9%; in the experiment on MDA-MB-231 breast, 88.4%; in the experiment on RXF 393 renal, 92.2%; in the experiment with SF-268 CNS it was 86.5%; with SF-295 CNS, 99.1%; with SF-539 CNS, 90.8%. Besides, the growth was 95.7% in the experiment with UACC-257 melanoma and 99.7% in the experiment with M14 melanoma.

As for `CC(C)=CC/C=C(/C)[C@H]1CC[C@]2(C)[C@@H]1CC[C@@H]1[C@@]3(C)CC/C(=N/O)C(C)(C)[C@@H]3CC[C@]12C`, the growth in the experiment on NCI-H23 lung is 47.5% [100 µM]; in the experiment on NCI-H226 lung, 59.7% [100 µM]; in the experiment with NCI-H322M lung it was 77.3% [100 µM]; in the experiment with HOP-62 NSCLC, 74.2% [100 µM]; with NCI-H460 lung, 40.5% [100 µM]; in the experiment on HOP-92 NSCLC it was 53.1% [100 µM]. Besides, the growth was 21.3% [100 µM] with NCI-H522 lung; 54.9% [100 µM] in the experiment with A549/ATCC NSCLC; 58.7% [100 µM] in the experiment on 786-0 renal; 65.8% [100 µM] with COLO 205 colon; 73.7% [100 µM] with DU-145 prostate; 33.9% [100 µM] in the experiment on K-562 leukemia. Also, the growth in the experiment with MALME-3M melanoma was 81% [100 µM]; in the experiment on MDA-MB-231 breast, 50.5% [100 µM]; in the experiment with RXF 393 renal it was 61.3% [100 µM]; with SF-268 CNS, 72% [100 µM]; with SF-295 CNS, 64.2% [100 µM]; in the experiment with SF-539 CNS it was 64% [100 µM]. Besides, the growth was 59.5% [100 µM] in the experiment on UACC-257 melanoma and 61.1% [100 µM] in the experiment on M14 melanoma.

In the case of `CC1=CC[C@@H]2C(C)(C)C(=O)CC[C@@]2(C)[C@@H]1COc1ccc2ccc(=O)oc2c1`, the growth was 83% in the experiment with NCI-H23 lung; 43.8% in the experiment with NCI-H226 lung; 89.3% with NCI-H322M lung; 97.5% with HOP-62 NSCLC; 89.2% in the experiment with NCI-H460 lung; 73.9% in the experiment on HOP-92 NSCLC. Moreover, the growth in the experiment on NCI-H522 lung was 53.6%; with A549/ATCC NSCLC, 62.2%; in the experiment on 786-0 renal, 89.9%; in the experiment on COLO 205 colon, 71.1%; with DU-145 prostate, 88.3%; in the experiment on K-562 leukemia, 60.1%. Moreover, the growth is 78% in the experiment on MALME-3M melanoma; 89.4% with MDA-MB-231 breast; 68.6% in the experiment on RXF 393 renal; 86.4% with SF-268 CNS; 69% in the experiment on SF-295 CNS; 87.5% in the experiment on SF-539 CNS. In addition, the growth in the experiment with UACC-257 melanoma is 91.4%; in the experiment with M14 melanoma, 89%.

As for `COc1ccc(C(=O)/C=C/c2ccccn2)c(O)c1`, the growth was 85.4% with NCI-H23 lung; 98% in the experiment with NCI-H226 lung; 95.3% in the experiment with NCI-H322M lung; 87.5% in the experiment with HOP-62 NSCLC; 89.7% in the experiment with NCI-H460 lung; 78.6% in the experiment on HOP-92 NSCLC. In addition, the growth in the experiment on NCI-H522 lung was 69.4%; in the experiment on A549/ATCC NSCLC, 94%; in the experiment on 786-0 renal it was 79.6%; in the experiment on COLO 205 colon it was 103%; with DU-145 prostate it was 45.1%; with K-562 leukemia, 41.9%. The growth with MALME-3M melanoma is 88.2%; in the experiment on MDA-MB-231 breast it was 82.4%; with RXF 393 renal it was 56.2%; with SF-268 CNS, 90.5%; in the experiment with SF-295 CNS it was 97.1%; in the experiment with SF-539 CNS it was 49.4%. In addition, the growth in the experiment with UACC-257 melanoma is 100%; with M14 melanoma it was 86.6%.
